In all, about 35,000 sequences were measured (“fluorescence intensity (a.u.)”: median about 10,000, highest 2% from about 52,000 on). What follows is part of a selection rich in the highest values, with near analogues and random picks from the rest.

This assay concerns the target T1, OsWOX13 (Oryza sativa, UniProt Q5QMM3 1-267).
T1 sequence: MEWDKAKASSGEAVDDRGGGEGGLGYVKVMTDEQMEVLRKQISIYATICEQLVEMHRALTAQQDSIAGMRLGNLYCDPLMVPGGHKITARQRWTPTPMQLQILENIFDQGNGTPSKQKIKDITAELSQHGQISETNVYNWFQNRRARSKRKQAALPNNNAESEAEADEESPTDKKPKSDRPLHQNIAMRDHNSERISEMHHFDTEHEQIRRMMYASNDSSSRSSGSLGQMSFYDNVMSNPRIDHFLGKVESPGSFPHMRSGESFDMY
Kind of assay: protein-binding microarray (RPBM); PBS, 2% BSA, 51.3 ng/ul salmon testes DNA, 50 uM zinc acetate, 200 nM TF, 25 C, 1 h; high values mean tight binding. The conditions noted are these: protein: recombinant; tags: N-terminal polyhistidine and DsRed monomer fusion (pET32a); label: CyDye5-dUTP incorporated in the synthesized complementary strand; 3' TTTTT single-stranded linker to array surface; dsDNA, one strand shown. A digest of the protocol:
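The binding signal is fluorescence intensity per feature, in arbitrary units, read on an Axon 4000B scanner. Polyhistidine- and DsRed-tagged transcription factors (N-terminal fusions) from E. coli BL21-CodonPlus were purified on Ni–NTA and applied at 200 nM for 1 h at 25 °C to a double-stranded, BSA-blocked custom Agilent array in buffer with 50 µM zinc acetate.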
Take “TAGATTAATTTGTCATCAAAACACCCTCATATAATTAATTCGGAGTCACCTAGTGCAG”: the binding signal is 19200 fluorescence intensity (a.u.).

With “TTGAATCAATGACTGATCATTGCCCAGACTGCTATTTTCCCGGAGTCACCTAGTGCAG”, the binding signal is 7090 fluorescence intensity (a.u.).

Regarding “GTCTAATTGTGATTTTATATTTTAATTAATTATATATTGTCGGAGTCACCTAGTGCAG”, the binding signal is 34800 fluorescence intensity (a.u.).

As for “GATAATGGTAGTGATTGGTTGAGGCTTGAGAGTAGATGTACGGAGTCACCTAGTGCAG”, the binding signal was 30600 fluorescence intensity (a.u.).

In the case of “AACTTATTCCAATTATCAAACTCCGCTGCTCAACCAGGCCCGGAGTCACCTAGTGCAG”, the binding signal was 5860 fluorescence intensity (a.u.).

Regarding “GGAGTGATTAAATTAGTTAATTAGTTAATAATCCCATTGACGGAGTCACCTAGTGCAG”, the binding signal was 56800 fluorescence intensity (a.u.).

In the case of “GACTAACACCCTAGACTGATTAATCAAAGCATTGTGCATGCGGAGTCACCTAGTGCAG”, the binding signal is 16800 fluorescence intensity (a.u.).

In the case of “AGTGATTATAATATTGTTCACAAATTTACAAACCTCTCATCGGAGTCACCTAGTGCAG”, the binding signal was 36700 fluorescence intensity (a.u.).

For “ACATTAATGTGATTTCCCATTTCTACCCTATAGTTCAACACGGAGTCACCTAGTGCAG”, the binding signal was 12800 fluorescence intensity (a.u.).

With “CCATTTCTTGCTGATGATTGATGATGAACATTTCTAATAGCGGAGTCACCTAGTGCAG”, the binding signal was 27400 fluorescence intensity (a.u.).

For the sequence “ATTGCGTGCTTGATTAATTAGTTTCTACCAACAATTTCTCCGGAGTCACCTAGTGCAG”, the binding signal was 8110 fluorescence intensity (a.u.).

Regarding “AATTACTGTCATGATTTGAATTTGCAATCATTTCCTGTACCGGAGTCACCTAGTGCAG”, the binding signal is 18800 fluorescence intensity (a.u.).

As for “AAGAAAACCTAATTGTTACTACCATTTACCAAACCTACCACGGAGTCACCTAGTGCAG”, the binding signal is 3910 fluorescence intensity (a.u.).

On to “CATAATTACCAGACATGTTAAATTTAATATATGGATGTATCGGAGTCACCTAGTGCAG”, for which the binding signal was 40800 fluorescence intensity (a.u.).

With “GGTAATTTGTCCGGTATTGAAAGTTTAGGGTGAGCAATGTCGGAGTCACCTAGTGCAG”, the binding signal was 22900 fluorescence intensity (a.u.).

Regarding “GAAATGGGCCTAATTGTCGGTCACATACCGAGTAAATGGGCGGAGTCACCTAGTGCAG”, the binding signal was 4300 fluorescence intensity (a.u.).

Regarding “TCCAGTCCAATCAGCCCACCATAATTTGGGCCGGAATAAGCGGAGTCACCTAGTGCAG”, the binding signal was 17600 fluorescence intensity (a.u.).

Regarding “TTATGCATTAACAACGTAACTAATTTAATTTGATTAGTTTCGGAGTCACCTAGTGCAG”, the binding signal was 24000 fluorescence intensity (a.u.).

Take “GTTTAGCAAATCCAGCACCCATTATACAGACTTTCTATGCCGGAGTCACCTAGTGCAG”: the binding signal is 65500 fluorescence intensity (a.u.).

As to “GTAATTGATTTTCTGGCGCGATTAAGAGCTTGGTATATAGCGGAGTCACCTAGTGCAG”, the binding signal is 59200 fluorescence intensity (a.u.).

In the case of “TTGATTGATGGGAGTCTAACAAAGTGACAAAACTTAGCAACGGAGTCACCTAGTGCAG”, the binding signal is 53900 fluorescence intensity (a.u.).

For the sequence “GTTAGGGTTTTCTTTTGATTGTCAGGGTTTTCTTTTGATTCGGAGTCACCTAGTGCAG”, the binding signal is 3960 fluorescence intensity (a.u.).

For “TAATTGATTAGCAGTAAGGTATTGGTTGTCCAATCTTGCTCGGAGTCACCTAGTGCAG”, the binding signal was 58400 fluorescence intensity (a.u.).

Regarding “GGGAGAGAATGTGCTAATTAATTGCATGCATGCATGCACGCGGAGTCACCTAGTGCAG”, the binding signal is 12000 fluorescence intensity (a.u.).

In the case of “CCTGATTTCCTCCTTTCAGTGAAGTGTTAAACCCTAGCTACGGAGTCACCTAGTGCAG”, the binding signal was 21500 fluorescence intensity (a.u.).

In the case of “ATTAATTACGCGCTAATCGTTGCTCCGTTTTCCGTGCAAACGGAGTCACCTAGTGCAG”, the binding signal was 11400 fluorescence intensity (a.u.).

Take “GTTTCAATGATTGGTTGTTCACCCAACCCAAGTACCCAGCCGGAGTCACCTAGTGCAG”: the binding signal was 57400 fluorescence intensity (a.u.).

For the sequence “TTAATTGATTAATTTCCTTAACCAAATCTTGGCGACTTGACGGAGTCACCTAGTGCAG”, the binding signal was 61200 fluorescence intensity (a.u.).

Regarding “ATTGATTGTAGCCAAAATAAATTTTACTAAATTTTGCCAACGGAGTCACCTAGTGCAG”, the binding signal is 32500 fluorescence intensity (a.u.).

As to “GGATTATCAATCAAGCAAGCAAACAAACACTAAGGAAACCCGGAGTCACCTAGTGCAG”, the binding signal is 15000 fluorescence intensity (a.u.).

For the sequence “TATAATTACATTGTAACTGTATTGTAAATACATTTTAATTCGGAGTCACCTAGTGCAG”, the binding signal is 5830 fluorescence intensity (a.u.).

Turning to “TAGGATTTGACCATAGTAAATTAATTTGGAGGAATTGTTTCGGAGTCACCTAGTGCAG”, the binding signal is 3990 fluorescence intensity (a.u.).

In the case of “AATATTATTTATATGTAATTACATAAGTAATATGTAATTTCGGAGTCACCTAGTGCAG”, the binding signal was 9490 fluorescence intensity (a.u.).

“ATGAGATAAATTGATTGTTAACCATGTATGTCTCTAAGGTCGGAGTCACCTAGTGCAG”: the binding signal was 56400 fluorescence intensity (a.u.).

As for “TTCCGGTTCCTGATTGCTTGCTCCACCGATTGACCGATCGCGGAGTCACCTAGTGCAG”, the binding signal is 18100 fluorescence intensity (a.u.).

“GGCTAATAGTAGGTTGATTAGTCCTTATTGTGCTTGCCCTCGGAGTCACCTAGTGCAG”: the binding signal is 28500 fluorescence intensity (a.u.).

As for “AATGTGTTAGCGTTTAATTTGCGATTGGATTTGTTTCAGGCGGAGTCACCTAGTGCAG”, the binding signal is 3560 fluorescence intensity (a.u.).

Regarding “TATGTGATTATCTTCTCCATACCATCATGTTCTAGATACGCGGAGTCACCTAGTGCAG”, the binding signal is 24900 fluorescence intensity (a.u.).

Consider “GAACTAATCACAAATTTCCACCATACAATGCCGCTGTACTCGGAGTCACCTAGTGCAG”, for which the binding signal is 13300 fluorescence intensity (a.u.).

On to “ATCATAATTAAATATATTTTCATAATAAATTTGTCTTTAGCGGAGTCACCTAGTGCAG”, for which the binding signal was 31000 fluorescence intensity (a.u.).

Regarding “GCGAACTTAATTGCTGCTAGAATGCTGCTGAAATTGGTGACGGAGTCACCTAGTGCAG”, the binding signal is 8360 fluorescence intensity (a.u.).

Turning to “CTCACATGTTAATTACCATCAATGTATTTTACTCTTTTAACGGAGTCACCTAGTGCAG”, the binding signal is 16700 fluorescence intensity (a.u.).

(Values after PMC7819943, “Rice protein-binding microarrays: a tool to detect cis-acting elements near promoter regions in rice”.)
